{
  "source": "PubChem BioAssay (EPA / NIEHS)",
  "note": "Activity calls are given as the source filed them. The calls were made as follows: active = hit-call score of the fitted dose curve at least 0.9, where 1 is the maximum; inactive = score below 0.9.",
  "data": [
    {"read-out": "Fatty acid synthase (Homo sapiens) (UniProt P49327)", "test": "LTEA_HepaRG_FASN: Life Technologies and Expression Analysis (LTEA) Assay for Fatty Acid Synthase (FASN) using HepaRG (AID 2283448)", "details": "mRNA level, 48 h; actives raise or lower the signal", "method_in_brief": "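Transcript-level assay: HepaRG liver cells are treated for 48 h across an eight-point range topping at 100 uM, and FASN mRNA, normalized to three housekeeping genes, is compared with DMSO controls in both directions.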", "values": [
      {"smiles": "CN(C)C(=O)Nc1ccc(Cl)cc1", "outcome": "inactive"},
      {"smiles": "[O-][Cl+]O", "outcome": "inactive"},
      {"smiles": "CCCCOC(=O)c1ccccc1C(=O)OCc1ccccc1", "outcome": "inactive"}
    ]},
    {"read-out": "Cyclin D2 (CCND2), CCND2 (gene 894)", "test": "LTEA_HepaRG_CCND2: Life Technologies and Expression Analysis (LTEA) Assay for Cyclin D2 (CCND2) using HepaRG (AID 2283449);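 also: CCND2 transcript measured by TaqMan qRT-PCR and normalised to three housekeeping genes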", "details": "mRNA level, 48 h; actives raise or lower the signal", "method_in_brief": "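Chemicals in 0.5% DMSO, eight half-log concentrations from 100 uM top, were applied in duplicate for 48 h to human HepaRG cells in serum-free induction medium. CCND2 mRNA by TaqMan qRT-PCR, normalised to ACTB/GAPDH/POLR2A; bidirectional fit versus DMSO.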", "values": [
      {"smiles": "OCCCl", "outcome": "inactive"},
      {"smiles": "COc1cc(C=O)cc2c1[C@H](COC(N)=O)[C@]1(OC(C)=O)ON2C[C@H]2[C@@H]1N2C(C)=O", "AC50": "29.6 µM (active)"},
      {"smiles": "CCN(CC)CCO", "outcome": "inactive"},
      {"smiles": "ClC1=C(Cl)C2(Cl)C3C(Cl)C=CC3C1(Cl)C2(Cl)Cl", "note": "(stereo not given)", "outcome": "inactive"},
      {"smiles": "CN(C)[C@@H]1C(=O)C(C(N)=O)=C(O)[C@@]2(O)C(=O)C3=C(O)c4c(O)cccc4[C@@](C)(O)[C@H]3C[C@@H]12", "outcome": "inactive"},
      {"smiles": "Clc1ccc(C(c2ccc(Cl)cc2)C(Cl)Cl)cc1", "outcome": "inactive"},
      {"smiles": "N#CC(Br)Br", "outcome": "inactive"},
      {"smiles": "C1=Cc2cccc3cccc1c23", "outcome": "inactive"},
      {"smiles": "CCCSC(=O)N(CCC)CCC", "outcome": "inactive"},
      {"smiles": "OCCOCCO", "outcome": "inactive"},
      {"smiles": "Clc1ccccc1Cl", "outcome": "inactive"},
      {"smiles": "C[N+](C)(C)CC1CO1", "note": "(stereo not given)", "outcome": "inactive"},
      {"smiles": "COC(=O)c1ccccc1N", "outcome": "inactive"},
      {"smiles": "CCCCOC(=O)c1ccccc1C(=O)OCc1ccccc1", "outcome": "inactive"}
    ]},
    {"read-out": "Cyclin Dependent Kinase Inhibitor 1A (CDKN1A), CDKN1A (gene 1026)", "test": "LTEA_HepaRG_CDKN1A: Life Technologies and Expression Analysis (LTEA) Assay for Cyclin Dependent Kinase Inhibitor 1A (CDKN1A) using HepaRG (AID 2283450)", "details": "mRNA level, 48 h; actives raise or lower the signal", "method_in_brief": "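Expression quantified by Fluidigm qRT-PCR with ACTB, GAPDH and POLR2A normalization, fitted bidirectionally against 0.5% DMSO. Cells: HepaRG, plated 48 h then treated 48 h in serum-free induction medium, top concentration 100 uM with half-log dilutions.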", "values": [
      {"smiles": "OCCCl", "outcome": "inactive"},
      {"smiles": "CCNS(=O)(=O)C(F)(F)C(F)(F)C(F)(F)C(F)(F)C(F)(F)C(F)(F)C(F)(F)C(F)(F)F", "outcome": "inactive"},
      {"smiles": "COC(=O)Nc1nc2ccccc2[nH]1", "outcome": "inactive"},
      {"smiles": "O=Cc1ccco1", "outcome": "inactive"},
      {"smiles": "CCCCC(CC)COC(=O)c1ccc(C(=O)OCC(CC)CCCC)c(C(=O)OCC(CC)CCCC)c1", "note": "(stereo not given)", "outcome": "inactive"},
      {"smiles": "CCCCCCCCn1sccc1=O", "outcome": "inactive"},
      {"smiles": "CC(C)(C)OOC(=O)c1ccccc1", "outcome": "inactive"},
      {"smiles": "c1ccc2c(c1)oc1ccccc12", "outcome": "inactive"},
      {"smiles": "COc1cc(C=O)cc2c1[C@H](COC(N)=O)[C@]1(OC(C)=O)ON2C[C@H]2[C@@H]1N2C(C)=O", "outcome": "inactive"},
      {"smiles": "CCN(CC)CCO", "outcome": "inactive"},
      {"smiles": "ClC1=C(Cl)C2(Cl)C3C(Cl)C=CC3C1(Cl)C2(Cl)Cl", "note": "(stereo not given)", "outcome": "inactive"},
      {"smiles": "CCC[CH2][Sn]([Cl])([CH2]CCC)[CH2]CCC", "AC50": "88.1 µM (active)"},
      {"smiles": "CN(C)[C@@H]1C(=O)C(C(N)=O)=C(O)[C@@]2(O)C(=O)C3=C(O)c4c(O)cccc4[C@@](C)(O)[C@H]3C[C@@H]12", "outcome": "inactive"},
      {"smiles": "ClCCOCCCl", "outcome": "inactive"},
      {"smiles": "Clc1ccc(C(c2ccc(Cl)cc2)C(Cl)Cl)cc1", "outcome": "inactive"},
      {"smiles": "N#CC(Br)Br", "outcome": "inactive"},
      {"smiles": "CC(O)CCO", "note": "(stereo not given)", "outcome": "inactive"},
      {"smiles": "C1=Cc2cccc3cccc1c23", "outcome": "inactive"},
      {"smiles": "CCCSC(=O)N(CCC)CCC", "outcome": "inactive"},
      {"smiles": "OCCOCCO", "outcome": "inactive"},
      {"smiles": "Clc1ccc(Cl)c(Cl)c1", "outcome": "inactive"},
      {"smiles": "CC(C)(OOC(C)(C)c1ccccc1)c1ccccc1", "outcome": "inactive"},
      {"smiles": "Clc1ccccc1Cl", "outcome": "inactive"},
      {"smiles": "C[N+](C)(C)CC1CO1", "note": "(stereo not given)", "outcome": "inactive"},
      {"smiles": "COC(=O)c1ccccc1N", "outcome": "inactive"},
      {"smiles": "CN(C)C(=O)Nc1ccc(Cl)cc1", "outcome": "inactive"},
      {"smiles": "[O-][Cl+]O", "outcome": "inactive"},
      {"smiles": "CCCCOC(=O)c1ccccc1C(=O)OCc1ccccc1", "outcome": "inactive"}
    ]}
  ]
}
